AddAB inh = less growth of phage-infected E. coli with AddAB | inhibition, % at 11.9 µM | E. coli expressing H. pylori AddAB, absorbance growth | 0.29% of 330,000 active | AID 435030; in the data active means inhibition above about 12%
E coli growth-1 = counter-screen for AddAB inhibitors: E. coli growth inhibition; 0.27% of 330,000 active; AID 449728; E. coli V3065 growth, OD600 absorbance, 18 h; inhibition, % at 11.9 µM;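 active means inhibition above the campaign's mean inhibition across all tested compounds plus 3 SD, cut at about 9.9% in these data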;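 further: uninfected addAB+ strain grown without phage in ampicillin broth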
phage Ecoli inh = E. coli growth loss with phage present | growth absorbance | inhibition, % at 11.9 µM | 0.26% of 360,000 active | AID 651602; in the data active means inhibition above about 11%
E coli growth-2 = inhibitors of Escherichia coli growth; OD600 absorbance (concentration not given with the values); OD600, 23 h; stronger effect = lower value; 0.21% of 330,000 active;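 active means OD600 absorbance below the run mean of sample wells minus 3.6 SD, in any replicate, cut at about 0.56 in these data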
Tat export inh = blocks Tat-dependent protein export in E. coli. E. coli MC4100 TorA-mCherry Tat export, fluorescence. 0.036% of 340,000 active. inhibition, % at 10 µM. AID 488895;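 active means mean replicate inhibition at least 50% and at least half of replicates individually reaching 50%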;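 further: exported cargo escapes ClpAP degradation while cytoplasmic cargo is degraded and loses fluorescence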
AddAB conf = confirmation screen: growth loss of phage-infected E. coli expressing H. pylori AddAB; AID 488942; inhibition, % at 11.9 µM; shares compounds with AddAB inh; 64% of 880 active; E. coli V3065 expressing H. pylori AddAB, T4 phage, OD; T4 phage with gene 2 nonsense mutations;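 active means mean inhibition above a set limit taken from the earlier primary screen, cut at about 13% in these data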;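 further: higher means less bacterial growth since AddAB block lets phage replicate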
RecBCD counter = AddAB counter-screen: growth loss of RecBCD+ E. coli infected with mutant T4 phage; shares compounds with AddAB inh; E. coli V66 + mutant T4 phage, OD growth; inhibition, % at 11.9 µM; 73% of 880 active; AID 488955;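 active means mean inhibition above the mean of solvent-only control wells plus 3 SD, cut at about 4% in these data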;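 further: optical density read after an 18 h incubation at 37 °C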
Bact viability = counter-screen: bacterial growth inhibition; 35% of 880 active; shares compounds with AddAB inh; inhibition, % at 11.9 µM; bacterial viability, absorbance (AddAB counterscreen); in the data active means inhibition above about 25%
A number is an active result; – = inactive; · = no result shown. A selection: hits, their analogues and other compounds. The true share with any hit is near 0.5%.

SMILES | AddAB inh | E coli growth-1 | phage Ecoli inh | E coli growth-2 | Tat export inh | AddAB conf | RecBCD counter | Bact viability
CC(C)c1ccc(NC(=O)CSc2nc3ncccc3[nH]2)cc1 | – | – | – | – | – | · | · | ·
COc1ccccc1/C=C1\SC(=S)N(CCC(=O)NNC(=O)c2ccccc2O)C1=O | 20 | 18 | · | – | – | 15 | 19 | –
COc1cc(C=NNC(=O)CCn2nnc3ccccc32)ccc1O | · | · | · | – | · | · | · | ·
Cc1noc(NS(=O)(=O)c2ccc(NC(=O)C(F)(F)F)cc2)c1C | 15.1 | – | – | – | – | – | – | –
CC(C)c1c(C(=O)NN=Cc2cccc(OCc3ccc(F)cc3)c2)nnn1-c1nonc1N | · | · | · | – | · | · | · | ·
CCCc1cc(C(=O)Nc2cc(C)on2)no1 | 99.7 | 95.6 | – | – | – | – | – | –
Cc1cccc(-n2ncc3c(N4CCC5(CC4)OCCO5)ncnc32)c1 | 32 | – | – | – | – | – | – | –
CCOc1cc(C=NNC(=O)c2cccs2)cc([N+](=O)[O-])c1O | · | · | · | – | · | · | · | ·
O=C(NC(c1ccc(Cl)cc1)c1c(O)ccc2ccccc12)c1ccccc1 (stereo unspecified) | 14 | – | – | – | – | – | – | –
C=CCNC(=S)N1CCN(c2ncc3c(=O)c(C(=O)O)cn(CC)c3n2)CC1 | 20 | 11 | – | 0.46 | – | 89 | – | 26
CC1CCN(C(=O)CCC(=O)N2CC(C)Oc3ccccc32)CC1 (stereo unspecified) | 99 | 32 | – | – | – | – | – | –
Cc1ccc(NC(=O)NCC2CC2(Cl)Cl)cc1 (stereo unspecified) | – | – | – | · | – | · | · | ·
O=C(CNC(=O)C(c1ccccc1)c1ccccc1)NN=Cc1ccc2c(c1)OCO2 | · | · | · | – | · | · | · | ·
Cc1onc(-c2ccccc2)c1C(=O)O/N=C(\N)c1ccc([N+](=O)[O-])o1 | 16 | – | – | · | – | 33 | – | –
Cc1cc(C)c2c(NC(=O)CCl)nn(C)c2n1 | 93 | 65 | – | – | – | – | – | –
O=C(N/N=C\c1ccc2c(c1)OCO2)c1ccc(Cn2cc(Br)c([N+](=O)[O-])n2)o1 | 23 | 20 | – | · | – | – | – | –
O=C1c2cccc3c([N+](=O)[O-])ccc(c23)C(=O)N1O | 35 | 50 | 44 | · | 81 | 86 | 74 | 81
CCOC(=O)CN1C(=O)NC(c2ccccc2)C(C(=O)OC)=C1C (stereo unspecified) | · | · | · | – | · | · | · | ·
CCOC(=O)CC1c2cc(F)ccc2S(=O)(=O)N1C(C)(C)C (stereo unspecified) | · | · | · | – | · | · | · | ·
O=C(Nc1nc(-c2cccs2)cs1)c1ccc([N+](=O)[O-])o1 | 13 | – | – | 0.52 | – | 85 | 7.5 | –
c1ccc2c3c([nH]c2c1)-c1[nH]ncc1CC3 | – | – | – | – | – | · | · | ·
COc1ccc(-n2c(C)cc(/C=N/Nc3nnc(C)n3N)c2C)cc1 | 14 | – | – | · | – | – | – | –
O=c1c2ccccc2nc(/C=C/c2ccc([N+](=O)[O-])o2)n1CCCO | 31 | 20 | – | – | – | 98 | 11 | 41
O=c1[nH]c(=O)n(C2CC(O)C(CO)O2)cc1Br (stereo unspecified) | · | · | – | · | – | · | · | ·
CCn1cc(C(=O)OCC(=O)N(C)Cc2ccccc2)c(=O)c2ccc(C)nc21 | 98 | 95 | – | · | – | – | – | –
SMILES | AddAB inh | E coli growth-1 | phage Ecoli inh | E coli growth-2 | Tat export inh | AddAB conf | RecBCD counter | Bact viability
CC(=NNC(=O)Cc1c(C)[nH][nH]c1=O)c1cccc(Br)c1 | · | · | · | – | · | · | · | ·
COc1ccccc1Nc1nc(Cl)nc(NC(C)(C)C)n1 | 96 | 79 | – | – | – | – | – | –
CCCCCCCCC[n+]1cccc2c3ccccc3ccc21 | 15 | 16 | · | 0.49 | – | – | 6.6 | –
COc1ccc(N(CC(=O)Nc2cccc(C)c2C)S(=O)(=O)c2c(C)n[nH]c2C)cc1 | – | – | – | – | – | · | · | ·
OC(c1cccc(F)c1)c1ncc(-c2ccc3ccccc3c2)[nH]1 (stereo unspecified) | · | · | – | · | · | · | · | ·
O=[N+]([O-])c1ccc(C=Nc2ccc(Cl)c([N+](=O)[O-])c2)s1 | · | · | – | · | – | · | · | ·
O=C(COC(=O)C1CCN(S(=O)(=O)c2ccc3c(c2)OCCO3)CC1)NC1CCCCC1 | – | – | – | – | – | · | · | ·
O=C(NN=Cc1[nH]c2ccccc2c1Cl)c1cccc(Br)c1 | · | · | · | – | · | · | · | ·
O=[N+]([O-])c1ccc(N/N=C/c2ccc[nH]2)cc1 | 12 | – | – | · | – | 13 | – | –
O=C(Oc1c(Cl)cc(Cl)c2cccnc12)c1cccc([N+](=O)[O-])c1 | 29.9 | 27.7 | · | 0.071 | – | 61.6 | 59.0 | 58.4
CCN1CSC(=S)N(Cc2ccccc2)C1 | – | – | – | – | – | · | · | ·
Cc1ccc(C=NNC(=O)C2CCN(Cc3ccc(F)cc3Cl)CC2)o1 | · | · | · | – | · | · | · | ·
COc1c(O)c(O)c2oc(-c3ccccc3)cc(=O)c2c1OC | 16 | – | – | – | – | 14 | 9.2 | –
O=C(Nc1cccc(NC(=O)c2cccs2)c1)c1ccc([N+](=O)[O-])o1 | 27 | 16 | – | 0.41 | – | 96 | 9.4 | 28
CCCOc1ccccc1/C=N/Nc1ccnc(=O)[nH]1 | 13 | 21 | – | · | – | 100 | – | 68
CCOCCn1c(CN(C)Cc2ccccc2)nc2c1c(=O)n(C)c(=O)n2C | 100.0 | 100.1 | – | – | – | – | – | –
CCn1cc(C(=O)O)c(=O)c2cnc(N3CCN(C(=S)Nc4ccc(F)cc4)CC3)nc21 | 18 | 25 | – | – | · | 25 | – | –
Cc1ccc(C(=O)ON=Cc2ccc(N3CCCCC3)c([N+](=O)[O-])c2)cc1 | · | · | · | – | · | · | · | ·
COc1ccc(N2C(=O)C3CCCN3C2c2cccc(OC)c2OC)cc1 (stereo unspecified) | 14 | – | – | – | – | – | – | –
O=C(O)CC1S/C(=N/N=Cc2ccc(-c3ccc(Cl)cc3[N+](=O)[O-])o2)NC1=O (stereo unspecified) | · | · | · | – | · | · | · | ·
COC(=O)Cn1cc(C=NNC(=O)COc2cccc3cccnc23)c2ccccc21 | · | · | · | – | · | · | · | ·
C=CCC(CC(=O)N(CCO)Cc1ccccc1)C(=O)NC(COC(=O)C(CC=C)Cc1ccc(F)cc1)c1ccccc1 (stereo unspecified) | · | · | · | – | · | · | · | ·
O=Cc1c(-c2ccc(F)cc2)nc2ccccn12 | 98 | 97 | – | – | – | – | – | –
O=C(Nc1ccc([N+](=O)[O-])cc1)Nc1ccc(OC(F)F)c(Cl)c1 | 14.9 | 14.7 | 12.9 | 0.288 | – | 15.2 | 17.0 | –
CCn1cc(C(=O)O)c(=O)c2cnc(N3CCN(C(=S)Nc4ccccc4Cl)CC3)nc21 | 97 | 84 | – | – | – | 98 | – | 32
